From paper PMC11995724, “Antibiotic target discovery by integrated phenotypic and activity-based profiling of electrophilic fragments” (Cell chemical biology, 2025)
Screen size: about 3,200 compounds; about 110 (3.4%) showed an effect of 50% or more. For the sample, strong results were picked, then their nearest neighbours and some compounds at random.

Test system: T1, V. cholerae SAD30
T1 construct: SAD30
Parameters: species or system S. aureus MSSA476 (TSB) or V. cholerae SAD30 (LB); 384-well bacterial growth screen at 25 uM, OD600 relative to DMSO control
Conditions: relative growth, OD600, LB; 25 µM; inhibitor

SMILES | % of control remaining [%]
CC(Cl)C(=O)NCCc1ccc(F)cc1 (stereo not drawn) [6-F06, 2-chloro-N-[2-(4-fluorophenyl)ethyl]propanamide] | 86.757
O=C(O)C(c1ccccc1)N1C(=O)C=CC1=O (stereo not drawn) [10-E21, 2-(2,5-dioxo-2,5-dihydro-1H-pyrrol-1-yl)-2-phenylacetic acid] | 103.487
COc1ccc(Cl)cc1CNC(=O)CCl [6-A16, 2-chloro-N-[(5-chloro-2-methoxyphenyl)methyl]acetamide] | 95.2507
CS(=O)(=O)c1ccc(C(=O)CCl)cc1 [10-I13, 2-chloro-1-(4-methanesulfonylphenyl)ethan-1-one] | 0
CC(C)NC(=O)C(C#N)=Cc1ccc(C(F)(F)F)cc1 [8-L13, 2-cyano-N-(propan-2-yl)-3-[4-(trifluoromethyl)phenyl]prop-2-enamide] | 68.3209
O=C(CCl)N1N=C(c2ccc(Cl)cc2)CC1c1ccco1 (stereo not drawn) [5-L04, 2-chloro-1-[3-(4-chlorophenyl)-5-(furan-2-yl)-4,5-dihydro-1H-pyrazol-1-yl]ethan-1-one] | 105.748
C=CC(=O)NC1(c2nc(C3CC3)cc(=O)[nH]2)CCCCC1 [3-H13, N-[1-(4-cyclopropyl-6-oxo-1,6-dihydropyrimidin-2-yl)cyclohexyl]prop-2-enamide] | 88.7374
COc1ccc(CCNC(=O)CCl)cc1 [5-H12, 2-chloro-N-[2-(4-methoxyphenyl)ethyl]acetamide] | 68.593
O=C(CCl)c1ccc(F)c(F)c1 [10-L13, 2-chloro-1-(3,4-difluorophenyl)ethan-1-one] | 4.208
C#CCN1C(=O)C=CC1=O [10-F09, 1-(prop-2-yn-1-yl)-2,5-dihydro-1H-pyrrole-2,5-dione] | 15.1179
COc1cc(C=C(C#N)C(=O)Nc2cccc(C)c2)c2c(c1)CC(C)O2 (stereo not drawn) [8-N22, 2-cyano-3-(5-methoxy-2-methyl-2,3-dihydro-1-benzofuran-7-yl)-N-(3-methylphenyl)prop-2-enamide] | 77.7022
C=CC(=O)N1CCC(C(=O)N[C@H]2CC[C@@H]2O)(c2ccccc2)CC1 (racemic) [3-G08, rac-N-[(1R,2R)-2-hydroxycyclobutyl]-4-phenyl-1-(prop-2-enoyl)piperidine-4-carboxamide] | 93.3248
C=CC(=O)N1CCCCC1c1nc2ccccc2n1C (stereo not drawn) [3-F04, 1-[2-(1-methyl-1H-1,3-benzodiazol-2-yl)piperidin-1-yl]prop-2-en-1-one] | 96.3242
Cc1noc(C)c1CN(C)C(=O)CCl [5-G06, 2-chloro-N-[(3,5-dimethyl-1,2-oxazol-4-yl)methyl]-N-methylacetamide] | 92.4661
CCc1ccc(C(=O)CCl)cc1 [10-F18, 2-chloro-1-(4-ethylphenyl)ethan-1-one] | 26.1835
N#CC(=Cc1ccc(OC(F)F)cc1)C(=O)N1CCCC1 [8-L22, 3-[4-(difluoromethoxy)phenyl]-2-(pyrrolidine-1-carbonyl)prop-2-enenitrile] | 77.0224
CC(Cl)C(=O)NCCC1=CCCCCC1 (stereo not drawn) [5-N19, 2-chloro-N-[2-(cyclohept-1-en-1-yl)ethyl]propanamide] | 88.2631
CC(=O)N1CCc2cc(C(=O)C(C)Cl)ccc21 (stereo not drawn) [10-L22, 1-(1-acetyl-2,3-dihydro-1H-indol-5-yl)-2-chloropropan-1-one] | 100.214
